Results published in PubChem BioAssay AID651847 (Broad Institute, 2012).
Where “and” joins values, the source holds several entries; their conditions need not be identical. Equal entries are not always repeated. Inconclusive results are not listed. Calls of active or inactive are those of the source. How the calls were made is not given here.

Assay: dose response, V. cholerae BH1651, dry powder (AID 651847)
Conditions: V. cholerae BH1651 luxOD47E, luciferase light induction, 6 h; at 80 µM (top of the series) unless noted

| Structure (SMILES) | activation (light induction) |
| --- | --- |
| O=C(Cc1ccc(-c2ccccc2)cc1)NC1CCOCC1 | -12.5% (inactive) |
| CC(C)c1ccc(CNc2nnnn2C)cc1 | 37.5% (inactive) |
| c1ccc(Cn2nnc(NCc3ccc(N4CCCC4)cc3)n2)cc1 | -50% (inactive) |
| CCCn1nnnc1NCc1ccc(N2CCCC2)cc1 | -25% (inactive) |
| O=C(NCc1ccc(-c2ccccc2)cc1)C1CCCC1 | 12.5% (inactive) |
| O=C(Cc1ccc(-c2ccccc2)cc1)NC1CC1 | 25% (active) |
| O=C(Cc1ccc(-c2ccccc2)cc1)NC1CCCCC1 | -12.5% (inactive) |
| O=C(Cc1ccc(-c2ccccc2)cc1)NC1CCCC1 | 0% (inactive) |
| CCCn1nnnc1NCc1ccc(C(C)C)cc1 | 50% (inactive) |
| CCn1nccc1NCc1ccc(N2CCCC2)cc1 | 12.5% (inactive) |
| CC(C)(C)OC(=O)N1CC(NC(=O)Cc2ccc(-c3ccccc3)cc2)C1 | 0% (inactive) |
| Cn1nnnc1NCc1ccc(N2CCCC2)cc1 | -25% (inactive) |
| CS(=O)(=O)c1ccc(CC(=O)NC2CCCC2)cc1 | -25% (inactive) |
| O=C(Cc1cccc(F)c1)NC1CCCC1 | 0% (inactive) |
| CCn1nnnc1NCc1ccc(C(C)C)cc1 | -4.17% (inactive) and 0% (inactive) |
| Cc1ccc(Cn2nnnc2NCc2ccc(N3CCCC3)cc2)cc1 | -12.5% (inactive) |
| CC1(NC(=O)Cc2ccc(-c3ccccc3)cc2)COC1 | 0% (inactive) |
| O=C(Cc1ccc(-c2ccccc2)cc1)NC1CCC1 | 0% (inactive) |
| O=C(Cc1ccccc1F)NC1CCCC1 | -12.5% (inactive) |
